Results filed as inconclusive are left out. Where a call stands in place of a potency, no number is given. Activity calls are given as the source filed them. Calls follow the shape of the dose curve; as a rule, active = well fitted cell-killing curve with a large enough effect; inconclusive = small, poorly fitted or top-dose-only effect, or effect the other way; inactive = no such curve, though single readings can be large or run the other way.
Experiment: Cell Viability - LYMP2-005 (AID 967)
Conditions: LYMP2-005 lymphoblastoid cell viability; series mostly up to 92.2 µM
Source text: NIH Chemical Genomics Center [NCGC]
NIH Molecular Libraries Screening Centers Network [MLSCN]
National Institutes of Environmental Health Sciences [NIEHS]
National Toxicology Program [NTP]
We have developed a 1536-well cell-based assay for quantitative high throughput screening (qHTS) against a number of cell lines to determine in vitro cytotoxicity of small molecules. This particular assay uses a human lymphoblastoid cell line (LYMP2-005) purchased from Coriell Institute for Medical Research.
NCGC Assay Protocol Summary:
The CellTiter-Glo luminescent cell viability assay (Promega) is a homogeneous method to measure the number of viable cells in culture. The end point readout of this assay is based on quantitation of intracellular ATP, an indicator of metabolic activity, using the luciferase reaction. Luciferase catalyzes the oxidation of beetle Luciferin to oxyluciferin and light in the presence of ATP. The luminescent signal is proportional to amount of ATP present.
Using the CellTiter-Glo luminescent cell viability assay, the amount of cellular ATP was measured in the lymphoblastoid cell line with complete culture medium following compound treatment for 24 hours. The assay was performed in opaque white Kalypsys 1536-well plates. In the screen, tetraoctylammonium bromide was used as positive control. Library compounds were measured for their ability to cause acute toxicity in the cell line, as reflected by a decrease in intracellular ATP levels, in a concentration-dependent manner. […] AC50 values were determined from concentration-response data modeled with the standard Hill equation.
qHTS protocol for CellTiter Glo lymphoblastoid cellular assay
[Step] [Parameter] [Value] [Description]
1. Reagent; 5 uL; 2500 lymphoblastoid cells/well
2. Time; 5 hr; 37 C incubation
4. Controls; 23 nL; Tetraoctylammonium bromide 6.4pM to 92 uM
5. Time; 24 hr; 37 C incubation
6. Reagent; 5 uL; CellTiter Glo reagent
7. Time; 30 min; Room Temperature
8. Detection; Luminescence; Viewlux plate reader
Keywords: cell viability, cytotoxicity, lymphoblastoid cell line, luminescence, NTPHTS, NTPHTS_NCGC, NIEHS, DSSTox, MLSMR, MLSCN, NIH Roadmap, qHTS, NCGC
For O=C(O)c1cc(=O)[nH]c(=O)[nH]1, the Potency was “inactive”.
With Cc1nnc(NS(=O)(=O)c2ccc(N)cc2)s1 the Potency was “inactive”.
With CN(C)c1ccc(C(=C2C=CC(=[N+](C)C)C=C2)c2ccc(N(C)C)cc2)cc1 the Potency was 2510 nM (active).
For O=C(N[C@H](CO)[C@H](O)c1ccc([N+](=O)[O-])cc1)C(Cl)Cl, the Potency was “inactive”.
In the case of Cc1ccnc2c1NC(=O)c1cccnc1N2C1CC1, the Potency is reported as “inactive”.
In the case of NNC(=O)c1ccncc1, the Potency is reported as “inactive”.
With CC1=NN(c2ccccc2)C(=O)C1 the Potency was “inactive”.
For CCc1cc(C(N)=S)ccn1, the Potency was “inactive”.
With Cc1noc(NS(=O)(=O)c2ccc(N)cc2)c1C the Potency was “inactive”.
With C[C@]12C=CC(=O)C=C1CC[C@@H]1[C@@H]2C(=O)C[C@@]2(C)[C@H]1CC[C@]2(O)C(=O)CO the Potency was “inactive”.
For Cc1cc(NS(=O)(=O)c2ccc(N)cc2)no1, the Potency was “inactive”.
With Cc1ncc([N+](=O)[O-])n1CCO the Potency was “inactive”.
Potency is read from the fitted curve at half-maximal effect.
